In PubChem BioAssay (NCATS):
Records with an inconclusive call do not appear. Active and inactive are the calls of the source. Calls come from the whole dose curve; as a rule, active = well fitted inhibition curve with a large enough effect; inconclusive = small, poorly fitted or top-dose-only effect; inactive = flat fitted curve, though single readings scatter.

Tests used:
[1] = qHTS profiling for inhibitors of Plasmodium falciparum proliferation (AID 504749); note: nearly all actives have a fitted effect of over 60% in size;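 for activity, negative = inhibition: 0% = DMSO vehicle and full inhibition = artemisinin control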; settings: P. falciparum in erythrocytes, SYBR Green DNA, 72 h, at 28.7 µM (top of the series)
Outline: (§1)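 SYBR Green fluorescence (ex 485 nm, em 535 nm) reports parasite DNA after 72 h compound exposure of infected red cells at 0.3% parasitemia, 2.5% hematocrit; signal normalized to 0.29 uM artemisinin and vehicle wells.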

[2] = tested on: 3D7; test: as above; settings: P. falciparum in erythrocytes, SYBR Green DNA, 72 h; series mostly up to 28.7 µM
Outline: as §1

[3] = tested on: 7G8; test: as above; settings: P. falciparum in erythrocytes, SYBR Green DNA, 72 h; series mostly up to 28.7 µM
Outline: as §1

[4] = tested on: AA1029; test: as above; settings: P. falciparum in erythrocytes, SYBR Green DNA, 72 h; series mostly up to 28.7 µM
Outline: as §1

[5] = tested on: AS120; test: as above; settings: P. falciparum in erythrocytes, SYBR Green DNA, 72 h; series mostly up to 28.7 µM
Outline: as §1

[6] = tested on: ATS95; test: as above; settings: P. falciparum in erythrocytes, SYBR Green DNA, 72 h; series mostly up to 28.7 µM
Outline: as §1

[7] = tested on: ATS189; test: as above; settings: P. falciparum in erythrocytes, SYBR Green DNA, 72 h; series mostly up to 28.7 µM
Outline: as §1

[8] = tested on: C2A; test: as above; settings: P. falciparum in erythrocytes, SYBR Green DNA, 72 h; series mostly up to 28.7 µM
Outline: as §1

[9] = tested on: CP185; test: as above; settings: P. falciparum in erythrocytes, SYBR Green DNA, 72 h; series mostly up to 28.7 µM
Outline: as §1

[10] = tested on: CP191; test: as above; settings: P. falciparum in erythrocytes, SYBR Green DNA, 72 h; series mostly up to 28.7 µM
Outline: as §1
Potency is the fitted concentration of half-maximal effect.

CCOC(=O)c1ccc(C#Cc2ccc3c(c2)C(C)(C)CCS3)nc1
inactive: activity, negative = inhibition ([1]; parasite line B) -14.4% | Potency [2] | Potency [4] | Potency [5] | Potency [6]
active: Potency [3] 12.6 µM

CCOC(=O)[C@H](CCc1ccccc1)N[C@H]1CS[C@H](c2cccs2)CN(CC(=O)O)C1=O
inactive: activity, negative = inhibition ([1]; parasite line A) -33.7% | Potency [2] | Potency [4] | Potency [7] | Potency [6] | Potency [8] | Potency [9] | Potency [10]

CC(C)Cn1cnc2c(N)nc3ccccc3c21
inactive: activity, negative = inhibition ([1]; parasite line B) -10.9% | Potency [2] | Potency [4] | Potency [5] | Potency [7] | Potency [6] | Potency [8] | Potency [9] | Potency [10]

CNCC[C@H](Oc1cccc2ccccc12)c1cccs1
active: Potency [3] 2.24 µM | Potency [4] 7.08 µM | Potency [5] 11.2 µM | Potency [6] 7.94 µM | Potency [10] 11.2 µM

COc1nc(N)nc2c1ncn2[C@@H]1O[C@H](CO)[C@@H](O)[C@@H]1O
inactive: activity, negative = inhibition ([1]; parasite line A) -5.23% | activity, negative = inhibition ([1]; parasite line B) -4.98% | Potency [2] | Potency [4] | Potency [5] | Potency [7] | Potency [6] | Potency [8] | Potency [9] | Potency [10]

O=C(O)c1cc(=O)[nH]c(=O)[nH]1
inactive: activity, negative = inhibition ([1]; parasite line A) 24.2% | activity, negative = inhibition ([1]; parasite line B) 6.15% | Potency [2] | Potency [4] | Potency [5] | Potency [7] | Potency [6] | Potency [8] | Potency [9] | Potency [10]

COc1ccc(-c2ccc3cc(C(=O)O)ccc3c2)cc1C12CC3CC(CC(C3)C1)C2
inactive: activity, negative = inhibition ([1]; parasite line A) 6.34% | activity, negative = inhibition ([1]; parasite line B) 6.13% | Potency [2] | Potency [4] | Potency [5] | Potency [7] | Potency [8] | Potency [9] | Potency [10]

COc1ncnc(NS(=O)(=O)c2ccc(N)cc2)c1OC
inactive: activity, negative = inhibition ([1]; parasite line A) -18.9% | activity, negative = inhibition ([1]; parasite line B) 11.3% | Potency [3] | Potency [4] | Potency [5] | Potency [7] | Potency [6] | Potency [8] | Potency [9] | Potency [10]

CCc1c2c(nc3ccc(OC(=O)N4CCC(N5CCCCC5)CC4)cc13)-c1cc3c(c(=O)n1C2)COC(=O)[C@]3(O)CC
inactive: activity, negative = inhibition ([1]; parasite line A) -1.15% | Potency [2] | Potency [4] | Potency [5] | Potency [7] | Potency [6] | Potency [8] | Potency [9] | Potency [10]
